Test results from PubChem BioAssay (Tox21).
Results filed as inconclusive are left out. A call without a number means that no potency is given here. A structure can be active in one record and inactive in another. Calls of active or inactive are those of the source. Calls follow the shape of the dose curve; as a rule, active = well fitted cell-killing curve with a large enough effect in the repeat runs; inconclusive = weak or mixed curves, or effect the other way; inactive = flat fitted curve, though single readings scatter.
Potency is read from the fitted curve at half-maximal effect.

Experiment: qHTS assay to identify small molecule agonists of the androgen receptor (AR) signaling pathway in the presence of an antagonist - cell viability counter screen (AID 1259379); also: nearly all actives have a fitted effect of over 25% in size
Conditions: MDA-kb2 viability, CellTiter-Fluor, 16 h; series mostly up to 92.4 µM; activity change, negative = cytotoxicity: at the top concentration
Description: National Center for Advancing Translational Sciences [NCATS]
NIH Chemical Genomics Center [NCGC]
U.S. Environmental Protection Agency [EPA]
National Institutes of Environmental Health Sciences [NIEHS]
National Toxicology Program [NTP]
U.S. Food and Drug Administration [FDA]
Androgen receptor (AR) is an important member of nuclear receptor family. Its signaling plays a critical role in AR-dependent prostate cancer and other androgen related diseases. Considerable attention has been given in the past decades to develop methods to study and screen for the environmental chemicals that have the potential to interfere with metabolic homeostasis, reproduction, developmental and behavioral functions. Therefore AR binding assay for screening against androgen agonists and antagonists can be used to identify potential endocrine disruptors.
MDA-kb2 cells (from ATCC, deposited by Wilson et al.) are human breast carcinoma cells that were stably transfected with a luciferase reporter gene under control of the MMTV promoter that contains response elements for both androgen receptor (AR) and glucocorticoid receptor (GR). This particular screening for measuring luciferase reporter gene activity using MDA-kb2 cells against Tox21 10K library compounds is a confirmation study on agonist mode screening in the presence of AR-antagonist compound (Nilutamide) at 3.0uM final concentration. The cytotoxicity of the compounds was tested in parallel by measuring the cell viability using CellTiter-Fluor assay system (Promega, Madison, WI) in the same wells.
Tox21 Assay Protocol Summary:
MDA-kb2 cells (cells cultured without CO2) were dispensed at 3,000 cells/well in 4uL of culture medium into white wall/solid-bottom 1536-well plates (Corning Life Sciences, Corning, NY) using a Multidrop Combi (Thermo Fisher Scientific Inc., Waltham, MA) dispenser. The assay plates were incubated at 37C and 0% CO2 for 5hr. One uL of 3.0uM (final concentration) Nilutamide or assay buffer was added using two separate tips of Flying Reagent Dispenser (FRD, Aurora Discovery, San Diego, CA). Then 23nL of compounds dissolved in DMSO at 15 concentrations and positive controls were transferred to the assay plates using a Pintool station (Wako, San Diego, CA). The assay plates were incubated at 37C and 0% CO2 for 16 hr. After 15hr incubation at 37C, 1uL/well CellTiter-Fluor reagent (Promega Corporation) was added to each well of the assay plates using FRD. After 1hr incubation at 37C and 0% CO2, the fluorescence signal was measured using a ViewLux plate reader (PerkinElmer, Shelton, CT).
In the case of `CCCOCCO`, the Potency is reported as “inactive”.
With `C[N+](C)(C)CCO` the Potency was “inactive”.
With `Oc1c(Cl)ccc(Cl)c1Cl` the Potency was “inactive”.
For `Cc1ccc(S(=O)(=O)NCl)cc1`, the Potency was “inactive”.
With `CC(=O)[C@@]1(O)CC[C@H]2[C@@H]3C[C@H](C)C4=CC(=O)C=C[C@]4(C)[C@@]3(F)[C@@H](O)C[C@@]21C` the Potency was “inactive”.
With `CC(=O)Nc1ccc2c(c1)Cc1cc(NC(C)=O)ccc1-2` the Potency was “inactive”.
With `NCCN` the Potency was “inactive”.
In the case of `Brc1nc2ccccc2s1`, the Potency is reported as “inactive”.
In the case of `C=C[C@H]1CN2CC[C@H]1C[C@H]2[C@H](O)c1ccnc2ccc(OC)cc12`, the “activity change, negative = cytotoxicity” value is reported as 0.51% [at 42.5 µM] (inactive).
With `CCCCCC=O` the Potency was “inactive”.
With `COc1ccc2nc(N)sc2c1` the Potency was “inactive”.
In the case of `CCCCCC1C(=O)CCC1CC(=O)OC` (stereo not given), the Potency is reported as “inactive”.
For `IC(I)I`, the Potency was “inactive”.
In the case of `CCCCCCCCCCCCO`, the Potency is reported as “inactive”.
In the case of `CC1(C)OC(=O)NC1=O`, the Potency is reported as “inactive”.
With `Cc1ccc(/C(=C\CN2CCCC2)c2ccccn2)cc1` the Potency was “inactive”.
With `COCCOCCOCCO` the Potency was “inactive”.
With `c1ccc2c(c1)ccc1cc3c(ccc4ccccc43)cc12` the Potency was “inactive”.
For `C=C1C[C@H]2[C@@H]3C=C(C)C4=CC(=O)CC[C@]4(C)[C@H]3CC[C@]2(C)[C@@]1(OC(C)=O)C(C)=O`, the “activity change, negative = cytotoxicity” value was -8.21% [at 42.5 µM] (inactive).
With `O=C1CCc2ccccc2O1` the Potency was “inactive”.
With `OCCNCCO` the Potency was “inactive”.
For `C=C[C@H]1CN2CC[C@H]1C[C@@H]2[C@@H](O)c1ccnc2ccc(OC)cc12`, the Potency was “inactive”.
With `CC(C)=CCO` the Potency was “inactive”.
In the case of `C=CCOC(=O)C(=C)C`, the Potency is reported as “inactive”.
In the case of `CC1(C)O[C@@H]2C[C@H]3[C@@H]4C[C@H](F)C5=CC(=O)C=C[C@]5(C)[C@@]4(F)[C@@H](O)C[C@]3(C)[C@]2(C(=O)CO)O1`, the Potency is reported as “inactive”.
With `C1CN(SSN2CCOCC2)CCO1` the “activity change, negative = cytotoxicity” value was -6.58% (inactive).
For `[O-]/[N+](=N\O)c1ccccc1`, the Potency was “inactive”.
In the case of `Nc1ccc(N)c(Cl)c1`, the “activity change, negative = cytotoxicity” value is reported as 0.382% (inactive).
With `CC(=O)OC(C)C` the Potency was “inactive”.
With `O=C(O)c1ccc(O)cc1` the Potency was “inactive”.
In the case of `CCCCCCCCCCCCCO`, the Potency is reported as “inactive”.
With `C=CN1CCCC1=O` the Potency was “inactive”.
For `Cc1ccc(S(=O)(=O)O)cc1C`, the Potency was “inactive”.
For `FC(F)(F)C(Cl)Br` (stereo not given), the Potency was “inactive”.
With `CC(C)(C)c1cccc(C(C)(C)C)c1O` the Potency was “inactive”.
For `c1ccc2cc3ccccc3cc2c1`, the Potency was “inactive”.
With `Cc1ccc([N+](=O)[O-])c(C)c1` the Potency was “inactive”.
In the case of `Cc1ccc2c(c1)C(=O)OC2=O`, the Potency is reported as “inactive”.
In the case of `COC(=O)c1ccc(C)cc1`, the Potency is reported as “inactive”.
With `NCCS(=O)(=O)O` the Potency was 25.3 µM (active) and inactive.
